About 83,000 compounds went through this panel and 20% of them were active in at least one assay; those are over-represented in the sample as a whole.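 For each line, cells grew in 96-well plates with the test compound present at a single concentration for 48 hours.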 Active and inactive are the calls of the source. The calls were made as follows: active = growth percent below 10; inactive = the rest.
Experiments:
Assay in all cases: NCI-60 one-dose screen, 48 h (100 = growth as untreated, 0 = no growth, -100 = all killed)
HCT-15 colon = details: 10 µM unless noted
HT29 colon = details: 10 µM unless noted
SNB-75 CNS = details: 10 µM unless noted
U251 CNS = details: 10 µM unless noted
PC-3 prostate = details: 10 µM unless noted
SK-MEL-5 melanoma = details: 10 µM unless noted
UACC-62 melanoma = details: 10 µM unless noted
LOX IMVI melanoma = details: 10 µM
SK-MEL-28 melanoma = details: 10 µM unless noted
SK-MEL-2 melanoma = details: 10 µM unless noted
SN12C renal = details: 10 µM unless noted
UO-31 renal = details: 10 µM unless noted
TK-10 renal = details: 10 µM unless noted
ACHN renal = details: 10 µM unless noted
CAKI-1 renal = details: 10 µM unless noted
A498 renal = details: 10 µM unless noted
CCRF-CEM leukemia = details: 10 µM unless noted
MOLT-4 leukemia = details: 10 µM unless noted
SNB-19 CNS = details: 10 µM unless noted
EKVX NSCLC = details: 10 µM unless noted

Measured: growth

CCOC(=O)NC(/C=C/c1ccccc1)NC(=O)OCC
inactive: HCT-15 colon 105% | HT29 colon 101% | SNB-75 CNS 96.6% | U251 CNS 94.5% | PC-3 prostate 96.9% | SK-MEL-5 melanoma 106% | UACC-62 melanoma 97.7% | LOX IMVI melanoma 99.8% | SK-MEL-28 melanoma 105% | SK-MEL-2 melanoma 104% | SN12C renal 99% | UO-31 renal 91.2% | TK-10 renal 100% | ACHN renal 109% | CAKI-1 renal 94.5% | A498 renal 89.3% | CCRF-CEM leukemia 98.4% | MOLT-4 leukemia 98.7%

COc1cc(OC)c(/C=C/c2c3ccccc3cc[n+]2C)c(OC)c1
active: HT29 colon 1.89% | SK-MEL-5 melanoma -14% | LOX IMVI melanoma -39.1%
inactive: HCT-15 colon 97.9% | SNB-75 CNS 12.3% | SNB-19 CNS 35.8% | PC-3 prostate 19.2% | UACC-62 melanoma 15.7% | SK-MEL-28 melanoma 30.1% | SK-MEL-2 melanoma 20.4% | SN12C renal 14.2% | UO-31 renal 75.5% | TK-10 renal 42.1% | ACHN renal 71.5% | CAKI-1 renal 67.8% | A498 renal 36.6% | CCRF-CEM leukemia 18.2% | MOLT-4 leukemia 14.7%

CC(C)c1ccc(Nc2n[nH]c(=S)s2)cc1
inactive: HCT-15 colon 99.8% | HT29 colon 76.1% | SNB-75 CNS 92.3% | SNB-19 CNS 99.1% | PC-3 prostate 93.6% | SK-MEL-5 melanoma 101% | UACC-62 melanoma 99% | LOX IMVI melanoma 101% | SK-MEL-28 melanoma 112% | SK-MEL-2 melanoma 111% | SN12C renal 98.2% | TK-10 renal 93.1% | ACHN renal 106% | CAKI-1 renal 114% | A498 renal 94.6% | MOLT-4 leukemia 97.6%

CC/C(=C(/CC)c1ccc(O)cc1)c1ccc(O)cc1
inactive: HCT-15 colon 47.2% | HT29 colon 71.5% | SNB-75 CNS 51.8% | U251 CNS 42.5% | PC-3 prostate 75.4% | SK-MEL-5 melanoma 21.4% | UACC-62 melanoma 42.4% | LOX IMVI melanoma 65.2% | SK-MEL-28 melanoma 60.1% | SK-MEL-2 melanoma 54.6% | EKVX NSCLC 64.7% | SN12C renal 76% | UO-31 renal 73.2% | ACHN renal 67.8% | CAKI-1 renal 45.8% | A498 renal 81.4% | CCRF-CEM leukemia 48.8% | MOLT-4 leukemia 39.9%

O=C(Cc1nc2cc(Cl)c(Cl)cc2nc1CC(=O)c1cccnc1)c1cccnc1
inactive: HCT-15 colon 57.2% | HT29 colon 71.6% | SNB-75 CNS 88.4% | U251 CNS 89.3% | PC-3 prostate 70.2% | SK-MEL-5 melanoma 81.7% | UACC-62 melanoma 71.4% | LOX IMVI melanoma 65.4% | SK-MEL-28 melanoma 87.1% | SK-MEL-2 melanoma 113% | EKVX NSCLC 54% | SN12C renal 75% | TK-10 renal 141% | ACHN renal 60.9% | CAKI-1 renal 72.5% | A498 renal 133% | CCRF-CEM leukemia 31.4% | MOLT-4 leukemia 38.8%

OC(CSc1ccccc1)CN1CCN(c2ccc(Cl)cc2)CC1 (configuration not stated)
inactive: HCT-15 colon 96.1% | HT29 colon 101% | SNB-75 CNS 91.3% | SNB-19 CNS 94.7% | PC-3 prostate 94.3% | UACC-62 melanoma 82.2% | LOX IMVI melanoma 93% | SK-MEL-28 melanoma 110% | SK-MEL-2 melanoma 98.5% | EKVX NSCLC 95.2% | SN12C renal 94.4% | UO-31 renal 84.8% | TK-10 renal 101% | ACHN renal 97.9% | CAKI-1 renal 88.1% | A498 renal 82.1% | CCRF-CEM leukemia 86% | MOLT-4 leukemia 83%

CC(O)C(O)C(O)C(O)C(O)C(=O)NNc1ccccc1 (configuration not stated)
inactive: HCT-15 colon 78.6% | HT29 colon 104% | SNB-75 CNS 82.6% | U251 CNS 97.6% | PC-3 prostate 86.3% | SK-MEL-5 melanoma 107% | UACC-62 melanoma 30.5% | LOX IMVI melanoma 48.1% | SK-MEL-28 melanoma 103% | SK-MEL-2 melanoma 106% | SN12C renal 90.5% | UO-31 renal 70.6% | TK-10 renal 110% | ACHN renal 67% | CAKI-1 renal 77.1% | A498 renal 69.7% | CCRF-CEM leukemia 59.6% | MOLT-4 leukemia 101%

O=C(c1ccccc1)C(Br)C(Br)c1ccccc1 (configuration not stated)
active: HT29 colon -52.9% | LOX IMVI melanoma -55.3% | CAKI-1 renal -50.2% | CCRF-CEM leukemia -14%
inactive: HCT-15 colon 86% | SNB-75 CNS 96.9% | SNB-19 CNS 102% | PC-3 prostate 55.3% | UACC-62 melanoma 108% | SK-MEL-28 melanoma 111% | SK-MEL-2 melanoma 75.5% | EKVX NSCLC 108% | TK-10 renal 103% | ACHN renal 18.8% | A498 renal 88.4% | MOLT-4 leukemia 47.5%

COC(=O)c1ccc(=O)c2nc3/c(=C/O)c(O)cc(=O)c3[nH]c12
active: U251 CNS 7.56% | UACC-62 melanoma -3.09% | SK-MEL-2 melanoma -7.27% | SN12C renal -5.75% | UO-31 renal 5.33% | A498 renal 1.77% | MOLT-4 leukemia 3.55%
inactive: HCT-15 colon 10.1% | HT29 colon 29.4% | SNB-75 CNS 12.6% | PC-3 prostate 30.5% | SK-MEL-5 melanoma 22% | LOX IMVI melanoma 19% | SK-MEL-28 melanoma 34.2% | EKVX NSCLC 35.3% | TK-10 renal 48.1% | ACHN renal 28.5% | CAKI-1 renal 21.5% | CCRF-CEM leukemia 12.6%

Cc1cc(C)c(C#N)c(Sc2nc(C)c([N+](=O)[O-])c(C)c2C#N)n1
active: LOX IMVI melanoma 1.66% | CAKI-1 renal 0.956%
inactive: HCT-15 colon 58.8% | HT29 colon 35.8% | SNB-75 CNS 66% | SNB-19 CNS 98.4% | PC-3 prostate 77.1% | SK-MEL-5 melanoma 86.5% | UACC-62 melanoma 66.8% | SK-MEL-28 melanoma 78.7% | SK-MEL-2 melanoma 69.4% | SN12C renal 47.4% | UO-31 renal 39.3% | ACHN renal 39.3% | A498 renal 110% | MOLT-4 leukemia 39.7%

CCCCCC/C=C1\CCC(CN2CCCC2)C1=O (configuration not stated)
inactive: HCT-15 colon 77.1% | HT29 colon 120% | SNB-75 CNS 90.9% | SNB-19 CNS 92.6% | PC-3 prostate 89.7% | SK-MEL-5 melanoma 96.9% | UACC-62 melanoma 99.2% | LOX IMVI melanoma 59.8% | SK-MEL-28 melanoma 114% | SK-MEL-2 melanoma 114% | SN12C renal 103% | TK-10 renal 124% | ACHN renal 114% | CAKI-1 renal 102% | A498 renal 94.1% | CCRF-CEM leukemia 33.1% | MOLT-4 leukemia 60.2%

CCC1C[N+]2=C(c3cc(OC)c(OC)cc3CC2)c2c1cc1n2CCc2cc(OC)c(OC)cc2-1 (configuration not stated)
active: SK-MEL-5 melanoma -46.8% | SK-MEL-2 melanoma -1.15%
inactive: HCT-15 colon 87.9% | HT29 colon 41% | SNB-19 CNS 33.8% | U251 CNS 22.7% | PC-3 prostate 17.4% | UACC-62 melanoma 18.7% | LOX IMVI melanoma 41.7% | SK-MEL-28 melanoma 32.8% | EKVX NSCLC 57.9% | SN12C renal 32.7% | UO-31 renal 90.3% | TK-10 renal 82.9% | ACHN renal 96.9% | CAKI-1 renal 87% | A498 renal 75% | CCRF-CEM leukemia 52.1% | MOLT-4 leukemia 41.5%

COc1ccc(NC(=O)/C(=C/N2C(=O)/C(=C/c3ccc(OC)c(OC)c3)NC2=S)C(C)=O)cc1
inactive: HCT-15 colon 80.1% | HT29 colon 92.8% | SNB-75 CNS 38.1% | PC-3 prostate 62.4% | SK-MEL-5 melanoma 68.9% | UACC-62 melanoma 53.9% | LOX IMVI melanoma 58.9% | SK-MEL-28 melanoma 77.2% | SK-MEL-2 melanoma 87.1% | EKVX NSCLC 93.5% | SN12C renal 80.8% | UO-31 renal 54.6% | TK-10 renal 110% | ACHN renal 79.6% | CAKI-1 renal 92.3% | A498 renal 87.6% | CCRF-CEM leukemia 80.3%

NC1=C(Br)C(=O)c2ncccc2C1=O
inactive: HT29 colon 49.1% | PC-3 prostate 11.9% | TK-10 renal 79.1% | A498 renal 113% | CCRF-CEM leukemia 10.5%
active: HCT-15 colon 2.56% | SNB-19 CNS -86.7% | U251 CNS -82.2% | SK-MEL-5 melanoma -98.3% | UACC-62 melanoma -96.3% | LOX IMVI melanoma -71.2% | SK-MEL-28 melanoma -87.4% | SK-MEL-2 melanoma -54.1% | EKVX NSCLC -14.2% | SN12C renal -84.8% | UO-31 renal -96.8% | CAKI-1 renal -81.2% | MOLT-4 leukemia -5.62%

Cc1nc([N+](=O)[O-])c(Sc2nncc(-c3ccccc3)n2)n1C
inactive: HCT-15 colon 68% | HT29 colon 84.5% | SNB-19 CNS 116% | U251 CNS 79.4% | PC-3 prostate 98.1% | SK-MEL-5 melanoma 96% | UACC-62 melanoma 82.2% | LOX IMVI melanoma 82.2% | SK-MEL-28 melanoma 89.1% | SK-MEL-2 melanoma 95.4% | EKVX NSCLC 79.7% | UO-31 renal 60.3% | TK-10 renal 74.4% | ACHN renal 62.6% | A498 renal 107% | CCRF-CEM leukemia 45.1% | MOLT-4 leukemia 65.7%
active: CAKI-1 renal -3.06%

C/C(=N/NC(N)=S)c1ccc(C)cc1
inactive: HCT-15 colon 79.9% | HT29 colon 55.8% | SNB-75 CNS 92.9% | U251 CNS 84.9% | PC-3 prostate 90.6% | UACC-62 melanoma 103% | LOX IMVI melanoma 108% | SK-MEL-28 melanoma 111% | SK-MEL-2 melanoma 101% | EKVX NSCLC 53.9% | SN12C renal 87.4% | TK-10 renal 102% | CAKI-1 renal 99.8% | A498 renal 94.7% | CCRF-CEM leukemia 43.3% | MOLT-4 leukemia 63.9%

Nc1ccc(Oc2ccccc2)c(Cl)c1
inactive: HCT-15 colon 92.6% | HT29 colon 104% | SNB-19 CNS 102% | U251 CNS 84.1% | PC-3 prostate 100% | SK-MEL-5 melanoma 95.6% | UACC-62 melanoma 107% | LOX IMVI melanoma 103% | SK-MEL-28 melanoma 106% | SK-MEL-2 melanoma 105% | SN12C renal 107% | UO-31 renal 72.1% | TK-10 renal 96.1% | ACHN renal 101% | CAKI-1 renal 100% | A498 renal 57.5% | CCRF-CEM leukemia 102% | MOLT-4 leukemia 97.9%

CCOC(=O)C1=NN(c2ccccc2)C(=O)/C1=C\N1C(=O)/C(=C/c2cccc(O)c2)SC1=S
inactive: HCT-15 colon 109% | HT29 colon 111% | SNB-75 CNS 97.2% | SK-MEL-5 melanoma 95% | LOX IMVI melanoma 88% | SK-MEL-28 melanoma 111% | SK-MEL-2 melanoma 99.6% | UO-31 renal 76% | TK-10 renal 117% | ACHN renal 99.5% | CAKI-1 renal 100% | A498 renal 94.5% | CCRF-CEM leukemia 93% | MOLT-4 leukemia 95.7%

Source: PubChem BioAssay (NCI)
